PubChem BioAssay (NCI)
About 79,000 compounds went through this panel and 15% of them were active in at least one assay; those are over-represented in the sample as a whole. The source made the active and inactive calls. Rule as the data show it: active = growth inhibition above about 70%; inactive = the rest.

Legend:
[1] = NCI Yeast Anticancer Drug Screen. Data for the wt1 strain (AID 149);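 also: 0% = growth of vehicle-treated wt1 cultures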; details: S. cerevisiae wt1 strain (SPY 50644) growth inhibition, stronger effect = higher value
In short: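 wt1 strain grown with compound or vehicle; inhibition taken from the growth difference.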

[2] = NCI Yeast Anticancer Drug Screen. Data for the rad50EPP+ strain (AID 151);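 also: 0% = growth of vehicle-treated control cultures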; details: S. cerevisiae rad50 mutant strain, stronger effect = higher value
In short: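 Strain rad50EPP+; compound exposure; % growth inhibition vs vehicle.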

[3] = NCI Yeast Anticancer Drug Screen. Data for the mgt1 strain (AID 153); details: S. cerevisiae mgt1 mutant growth inhibition, stronger effect = higher value
In short: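 Read-out: yeast growth inhibition vs vehicle control. Strain mgt1, drawn from a panel altered in DNA damage repair or cell cycle control.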

[4] = NCI Yeast Anticancer Drug Screen. Data for the rad50 strain (AID 155);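 also: 0% = growth of vehicle-only cultures of the same strain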; details: S. cerevisiae rad50 strain growth inhibition, stronger effect = higher value
In short: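 DNA repair mutant yeast, compound exposure, growth read-out; inhibition is taken relative to vehicle.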

[5] = NCI Yeast Anticancer Drug Screen. Data for the mec2-1 strain (AID 157); details: S. cerevisiae mec2-1 strain, stronger effect = higher value
In short: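 Cells of the genetically defined mec2-1 yeast strain are incubated with test compound. Inhibition of growth is calculated against vehicle-treated controls.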

[6] = NCI Yeast Anticancer Drug Screen. Data for the rad14 strain (AID 159);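 also: 0% = growth of vehicle-treated control cultures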; details: S. cerevisiae rad14 strain growth inhibition, stronger effect = higher value
In short: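 DNA repair-defective yeast, compound-exposed; % growth inhibition derived by comparison with vehicle-treated controls.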

[7] = NCI Yeast Anticancer Drug Screen. Data for the sgs1 mgt1 strain (AID 161);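 also: 0% = growth of cultures given vehicle only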; details: S. cerevisiae sgs1 mgt1 strain, stronger effect = higher value
In short: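 Inhibition of yeast growth, normalised to vehicle-treated controls, is reported for a strain bearing genetic alterations in DNA damage repair.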

[8] = NCI Yeast Anticancer Drug Screen. Data for the CLN2oe strain (AID 163);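 also: 0% = growth of vehicle-only control cultures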; details: S. cerevisiae CLN2oe strain, stronger effect = higher value
In short: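 Strain altered in cell-cycle control, incubated with compound; growth compared to solvent-treated controls.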

[9] = NCI Yeast Anticancer Drug Screen. Data for the cln2 rad14 strain (AID 165);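 also: 0% = growth equal to vehicle treated cultures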; details: S. cerevisiae cln2 rad14 strain, stronger effect = higher value
In short: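 The screen exposed genetically defined yeast (cln2 rad14) to test compounds and scored growth inhibition relative to vehicle-treated controls.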

[10] = NCI Yeast Anticancer Drug Screen. Data for the bub3 strain (AID 167); details: S. cerevisiae bub3 mutant strain, stronger effect = higher value
In short: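 In this screen, a yeast mutant lacking normal mitotic checkpoint function is challenged with compound. Relative growth versus vehicle gives the inhibition value.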

[11] = NCI Yeast Anticancer Drug Screen. Data for the wt2 strain (AID 169);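 also: 0% = growth of vehicle-treated yeast cultures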; details: S. cerevisiae wt2 strain growth inhibition, stronger effect = higher value
In short: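 Steps: yeast strain treated with compound; growth recorded; inhibition calculated relative to cultures given vehicle alone.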

[12] = NCI Yeast Anticancer Drug Screen. Data for the mlh1 strain (AID 171);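 also: 0% = growth of vehicle-treated control cultures of the same strain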; details: S. cerevisiae mlh1 strain growth inhibition, stronger effect = higher value
In short: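 Yeast screen: mutant strain plus compound, growth scored against vehicle control wells.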

[13] = NCI Yeast Anticancer Drug Screen. Data for the sgs1 strain (AID 173);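 also: 0% = growth of vehicle-only control cultures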; details: S. cerevisiae sgs1 mutant, stronger effect = higher value
In short: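 Inhibition of yeast growth served as the measure. The mutant strain was treated with each compound, and growth was normalised to cultures receiving vehicle alone.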

[14] = NCI Yeast Anticancer Drug Screen. Data for the mlh1 rad18 strain (AID 175); details: S. cerevisiae mlh1 rad18 strain growth inhibition, stronger effect = higher value
In short: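 Compound-treated yeast growth, normalised to vehicle controls. Strain bears defined DNA repair mutations.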

[15] = NCI Yeast Anticancer Drug Screen. Data for the rad18 strain (AID 177); details: S. cerevisiae rad18 mutant growth inhibition, stronger effect = higher value
In short: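 Inhibition values reflect reduced yeast growth compared with vehicle-treated controls, using a strain engineered with a DNA damage repair defect.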

[16] = NCI Yeast Anticancer Drug Screen. Data for the rad52 strain (AID 147);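 also: 0% = growth of vehicle-treated control cultures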; details: S. cerevisiae rad52 mutant growth inhibition, stronger effect = higher value
In short: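 Genetically altered yeast (DNA damage repair defect) treated with compound; inhibition calculated relative to vehicle.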

[17] = at 5.0 µM (retest, dose inferred, filed as 0.5)
[18] = at 50.0 µM (retest, dose inferred, filed as 5.0)

Measured: growth inhibition

O=C1OC(c2ccc(Cl)cc2)Sc2ccccc21 (stereo not given)
active: [1]; at 33.0 µM 88% | [1]; at 100.0 µM 98% | [3]; at 33.0 µM 97% | [3]; at 100.0 µM 94% | [4]; at 33.0 µM 95% | [4]; [18] 88% | [4]; at 50.0 µM 83.8% | [4]; at 100.0 µM 92% | [5]; at 33.0 µM 96% | [5]; at 50.0 µM 86.5% | [5]; at 100.0 µM 98% | [6]; at 33.0 µM 98% | [6]; at 100.0 µM 98% | [7]; at 50.0 µM 85% | [8]; at 33.0 µM 97% | [8]; at 100.0 µM 97% | [10]; at 33.0 µM 96% | [10]; at 50.0 µM 93.9% | [10]; at 100.0 µM 97% | [11]; at 33.0 µM 84% | [11]; at 100.0 µM 98% | [12]; at 33.0 µM 97% | [12]; at 100.0 µM 98% | [13]; at 33.0 µM 96% | [13]; at 100.0 µM 97% | [14]; [18] 86% | [14]; at 50.0 µM 95% | [15]; at 33.0 µM 96% | [15]; at 100.0 µM 94%
inactive: [1]; at 1.2 µM 1% | [1]; at 3.7 µM 6% | [1]; at 11.0 µM 17% | [2]; at 1.2 µM 11% | [2]; at 3.7 µM 28% | [2]; at 11.0 µM 45% | [2]; at 33.0 µM 61% | [2]; at 100.0 µM 58% | [3]; at 1.2 µM 6% | [3]; at 3.7 µM 8% | [3]; at 11.0 µM 17% | [4]; at 1.2 µM 7% | [4]; at 3.7 µM 13% | [4]; [17] 5% | [4]; at 11.0 µM 62% | [5]; at 1.2 µM 9% | [5]; at 3.7 µM 17% | [5]; [17] -7% | [5]; at 11.0 µM 33% | [5]; [18] 35% | [6]; at 1.2 µM 7% | [6]; at 3.7 µM 11% | [6]; at 11.0 µM 25% | [7]; [17] 4% | [7]; [18] 52% | [8]; at 1.2 µM 9% | [8]; at 3.7 µM 13% | [8]; at 11.0 µM 27% | [9]; [17] -61% | [9]; [18] -14% | [9]; at 50.0 µM -26.9% | [10]; at 1.2 µM 11% | [10]; at 3.7 µM 15% | [10]; [17] 7% | [10]; at 11.0 µM 29% | [10]; [18] 46% | [11]; at 1.2 µM 6% | [11]; at 3.7 µM 6% | [11]; at 11.0 µM 31% | [12]; at 1.2 µM 6% | [12]; at 3.7 µM 12% | [12]; at 11.0 µM 27% | [13]; at 1.2 µM 2% | [13]; at 3.7 µM 11% | [13]; at 11.0 µM 37% | [14]; [17] 16% | [15]; at 1.2 µM 6% | [15]; at 3.7 µM 15% | [15]; at 11.0 µM 68%

OC(c1ccc(Br)cc1)(c1cccs1)C1CC1 (stereo not given)
active: [16]; at 33.0 µM 92% | [16]; at 100.0 µM 87% | [1]; at 33.0 µM 97% | [1]; at 100.0 µM 96% | [4]; at 33.0 µM 94% | [4]; [18] 100% | [4]; at 50.0 µM 91.2% | [4]; at 100.0 µM 94% | [5]; at 33.0 µM 99% | [5]; [18] 100% | [5]; at 50.0 µM 93.2% | [5]; at 100.0 µM 97% | [6]; at 33.0 µM 97% | [6]; at 100.0 µM 97% | [7]; [18] 99% | [9]; [18] 99% | [10]; at 33.0 µM 94% | [10]; [18] 100% | [10]; at 100.0 µM 93% | [11]; at 33.0 µM 97% | [11]; at 100.0 µM 96% | [12]; at 33.0 µM 96% | [12]; at 100.0 µM 95% | [13]; at 33.0 µM 95% | [13]; at 100.0 µM 95% | [15]; at 33.0 µM 94% | [15]; at 100.0 µM 91%
inactive: [16]; at 1.2 µM 13% | [16]; at 3.7 µM 21% | [16]; at 11.0 µM 57% | [1]; at 1.2 µM -19% | [1]; at 3.7 µM 3% | [1]; at 11.0 µM 17% | [4]; at 1.2 µM 3% | [4]; at 3.7 µM 21% | [4]; [17] 57% | [4]; at 11.0 µM 56% | [5]; at 1.2 µM 18% | [5]; at 3.7 µM 22% | [5]; [17] 61% | [5]; at 11.0 µM 53% | [6]; at 1.2 µM 5% | [6]; at 3.7 µM 13% | [6]; at 11.0 µM 27% | [7]; [17] -7% | [9]; [17] 45% | [10]; at 1.2 µM 38% | [10]; at 3.7 µM 48% | [10]; [17] 48% | [10]; at 11.0 µM 62% | [11]; at 1.2 µM -12% | [11]; at 3.7 µM 8% | [11]; at 11.0 µM 31% | [12]; at 1.2 µM -15% | [12]; at 3.7 µM 4% | [12]; at 11.0 µM 38% | [13]; at 1.2 µM 17% | [13]; at 3.7 µM 29% | [13]; at 11.0 µM 57% | [15]; at 1.2 µM 1% | [15]; at 3.7 µM 24% | [15]; at 11.0 µM 54%
